Sampled rows, rich in hits. Any-hit rate of the full collection: about 12%.
Lmaj promast – Leishmania major promastigote growth inhibition; 9% of 200,000 active; Leishmania major promastigotes, resazurin fluorescence viability; inhibition, % at 10 µM; AID 1063; in the data active means inhibition above about 50%;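 further: promastigotes grown with compound for 44 hours at 28 °C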
WT yeast gro inh – growth inhibition of WT yeast, mitochondrial fusion screen; inhibition, % at 10 µM; mitochondrial fusion phenotypic screen, WT strain; AID 1362; 2.1% of 190,000 active; in the data active means inhibition above about 58%; tested in S. cerevisiae
Cl transport mod – KCC2 (human) Cl- transport modulation | Q9H2X9 | KCC2 cells, thallium flux FluoZin-2 fluorescence | B-score of Tl+ flux slope (higher = more flux/activation; lower = inhibition) at 10 µM | 2.2% of 190,000 active | AID 1456;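 active means thallium flux slope and its plate-corrected score both differing from the plate sample mean at a set confidence after two filtering rounds, in either direction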;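 further: slope of fluorescence scaled to starting intensity during 10 to 20 s after thallium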
m-calpain inh – inhibitors of pig calpain II. inhibition, % at 16 µM. 0.37% of 220,000 active. AID 1236. purified calpain II, fluorogenic peptide substrate, 30 min;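 active means inhibition above about 50%, limit read from the data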
ROMK mod – modulators of human ROMK potassium channel | Tet-inducible ROMK, thallium flux fluorescence; actives lie on both sides | P48048 | B-score at 10 µM | 2% of 130,000 active;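 active means signal ratio slope over the read window, or its plate-corrected B-score, at least 3 SD from the plate mean, either direction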;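 further: B-score of the F/F0 ratio slope over 7 to 12 s after thallium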
The depositor's hits bear a star; i = inactive; x = not tested or not shown.

SMILES	Lmaj promast	WT yeast gro inh	Cl transport mod	m-calpain inh	ROMK mod
COc1ccc(-c2nnc(Nc3nc4c(OC)cccc4s3)o2)c(OC)c1	94*	6	85*	-168	7.3*
C=CCNCCOc1ccc(C(C)(C)c2ccccc2)cc1	98*	11	0.008	-5	-0.49
O=S(=O)(NC1CCCCC1Sc1ncccn1)c1ccccc1 (stereo not drawn)	65*	-17	-0.39	5	-0.025
CC(C)Cn1c2c(c(=O)[nH]c1=O)C(C(F)(F)F)(C(F)(F)F)N=C(CCC1CCCCC1)N2	80*	-1	0.089	-35	-0.18
CC(C)CNC(=O)C1CCN(Cc2ccc(OCc3ccccc3)cc2)CC1	32	26	0.52	24	-1.6
N#C/C(=C\C1=C(N2CCOCC2)C(=C\c2ccc(Cl)cc2)/CC1)C(=O)Nc1ccccc1F	13	-9	0.36	29	-1.9
O=C(c1ccc(-n2cccn2)cc1)N1CCc2ccccc2C1	x	x	-0.49	-10	-0.25
Cc1cccc(COc2ncnc3nc[nH]c23)c1	-1	-14	-0.31	0	0.037
S=c1[nH]nc(-c2ccccn2)n1/N=C/c1ccc(Br)s1	-2	-1	26*	28	x
CCOc1cc(CNc2ccc(N(C)C)cc2)cc(Br)c1OCC(=O)NC(C)(C)C	101*	15	x	41	x
COc1ccc2nc(SCC(=O)N3CCCCC3)c(C#N)cc2c1	58*	-8	0.18	-47	x
COc1ccc(-c2nnc(SCC(=O)O)n2C)cc1OC	-7	4	1.4	6	0.1
Cc1ccc(Sc2ccc(CO)cc2[N+](=O)[O-])cc1	-3	14	-0.68	4	-0.15
COc1cccc(CC2(CO)CCN(Cc3cn(C)nc3C)CC2)c1	75*	-6	1.1	29	1.2
CCN(CC)S(=O)(=O)c1cc(-c2nn(C)c(=O)c3ccccc23)ccc1C	87*	3	0.16	5	x
Cc1cc(C)c2ccc(N)nc2c1O	99*	5	-0.4	-2	x
Cc1ccc(/C(N)=N/OC(=O)c2cccc(Cn3cc(C(F)(F)F)ccc3=O)c2)cc1	x	x	-2.9	18	x
CCOc1ccc(OCc2ccc(C(=O)N(CC)CC)cc2)cc1	7	12	0.49	5	0.03
Cc1ccccc1NC(=O)Cn1c(O)c(N=NC(=O)c2ccccc2O)c2ccccc21	-1	0	0.57	3	x
Cc1c(NC(=O)c2cc3ccccc3o2)c(=O)n(-c2ccccc2)n1C	-1	9	-0.025	7	x
CCOC(=O)/C(=C/C=C1\Sc2cc(OCC)c(OCC)cc2N1CC)C(C)=O	68*	8	i	-52	x
CCOc1ccccc1N1CCN(C(=O)CCCc2nc3ccccc3s2)CC1	2	31	-2.9	24	-0.052
CO/N=C/c1c(-c2ccc(Cl)cc2)nc2cc(C)ccn12	61*	23	0.12	-30	-2.4
CC(=O)c1nc(N2C(=O)CC(Cc3ccc(C)cc3)C2=O)sc1C (stereo not drawn)	-6	-18	-1.2	-32	x
COc1ccc(/C=N/NC(=O)c2c(-c3ccccc3)noc2C)cc1	5	-13	-0.39	7	0.036
SMILES	Lmaj promast	WT yeast gro inh	Cl transport mod	m-calpain inh	ROMK mod
CN1CCN(Cc2ccc(Sc3ccc(Cl)cc3)c([N+](=O)[O-])c2)CC1	100*	86*	1.3	14	-0.76
CCOC(=O)C1CCN(C(=O)c2ccc3c(c2)OCO3)CC1	0	-8	x	17	-0.068
Cc1[nH]c2ccccc2c1/C=N/Nc1ccccn1	56*	16	0.35	-2	-0.66
COc1cc(OC)cc(-c2nnc(Sc3ccc(C=O)cc3[N+](=O)[O-])o2)c1	52*	-9	x	-38	x
CCCn1c(SCC(=O)NC(C)(C)C)nnc1-c1ccco1	-7	-27	0.74	-19	0.62
O=C(CCN1CCCCC1)Nc1ccc(Br)cc1	-5	-34	-1.5	-13	x
CCc1nc2c(c(=O)c3ccccc3n2C)c(=O)n1C1CCCCCC1	7	14	-1.4	-20	x
CC(=O)Nc1ccc(CN2CCCC(CO)(Cc3cccc(Cl)c3)C2)cc1 (stereo not drawn)	x	x	-0.41	-13	x
Cc1ccc(OCC(=O)N/N=C2/SCC(=O)N2Cc2ccccc2)cc1	67*	-9	-0.32	-2	0.86

Bioassay records (PubChem BioAssay)
